From PubChem BioAssay
Only some compounds are listed: those with a hit (about 4.5% of all), similar ones and a draw of the others.
Rce1 inhib = yeast Rce1p protease inhibitors, primary screen, biochemical, fluorescence, cell-free homogeneous. CAAX prenyl protease 2 (Saccharomyces cerevisiae (strain ATCC 204508 / S288c)), Q03530. yeast membranes, quenched prenylated peptide cleavage fluorescence. calls only. hit rate 0.27% among 290,000. AID 2563, 2010;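 active = fall in fluorescence gain of 50% or more versus controls, with final raw signal at or below 3038400; inconclusive = same 50% fall but final raw signal above 3038400; inactive = fall in fluorescence gain under 50%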;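 also: plate controls were neutral control wells for no effect and wells lacking membranes for full effect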
Target sequence (Q03530 whole entry, looked up): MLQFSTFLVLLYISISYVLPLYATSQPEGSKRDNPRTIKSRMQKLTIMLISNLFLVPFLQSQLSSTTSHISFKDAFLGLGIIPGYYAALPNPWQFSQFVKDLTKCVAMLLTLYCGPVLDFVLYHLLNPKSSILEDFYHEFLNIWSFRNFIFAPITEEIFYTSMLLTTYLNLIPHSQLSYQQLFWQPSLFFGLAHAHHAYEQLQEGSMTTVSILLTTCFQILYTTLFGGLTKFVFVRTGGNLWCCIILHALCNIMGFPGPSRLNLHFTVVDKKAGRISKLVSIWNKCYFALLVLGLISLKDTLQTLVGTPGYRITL
Rtt109 Vps75 = inhibitors of C. albicans Rtt109/Vps75 HAT, primary screen, biochemical, ThioGlo CoA-SH fluorescence, plate reader; hit rate 0.16% among 330,000; inhibition, % at 34.9 µM; Histone acetyltransferase RTT109 (Candida albicans (strain SC5314 / ATCC MYA-2876)), …; purified Rtt109/Vps75, 4 h;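 active = inhibition of at least 50% in every replicate; inconclusive = best replicate reaches 50% inhibition but some replicates fall short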
ALR H2O2 inh = inhibitors of human ALR sulfhydryl oxidase, primary screen, biochemical, H2O2 detection, HRP-luminol luminescence, single point | FAD-linked sulfhydryl oxidase ALR (Homo sapiens), P55789 | purified ALR, DTT oxidation | inhibition, % (no concentration beside the values) | hit rate 3.8% among 290,000 | AID 485317, 2010;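 active = mean replicate inhibition above about 79%, with every replicate also reaching it, limit read from the data; inconclusive = only one of the two criteria met; inactive = mean below limit and not every replicate reaching it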
Target sequence (P55789 whole entry, looked up): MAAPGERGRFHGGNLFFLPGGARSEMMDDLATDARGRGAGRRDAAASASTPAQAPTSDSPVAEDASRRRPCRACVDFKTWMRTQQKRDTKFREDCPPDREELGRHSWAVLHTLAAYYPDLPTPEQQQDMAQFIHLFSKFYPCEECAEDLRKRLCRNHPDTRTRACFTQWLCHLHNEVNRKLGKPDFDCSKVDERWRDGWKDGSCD
GRK2 aptamer HTS = compounds blocking aptamer binding on GRK2 – biochemical, human GRK2, bead flow cytometry, HTS, primary screen; FAM-aptamer displacement from GRK2; AID 488847, 2010; hit rate 0.59% among 330,000; inhibition of aptamer binding, % at 10 µM; Beta-adrenergic receptor kinase 1 (Homo sapiens), P25098;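 active = inhibition of aptamer binding above 40%, roughly 3 SD of noise, on plates passing a quality check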;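 also: median bead fluorescence of bound FAM aptamer so fluorescent compounds give negative values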
Efflux pump inh = inhibitors of Candida efflux pumps in yeast, primary screen, S. cerevisiae, Nile Red, multiplex. hit rate 0.44% among 330,000. S. cerevisiae Candida pump triplex. inhibition, % at 10 µM;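 active = plate passing quality check with inhibition over a set limit, or well fluorescence over plate mean plus 4 SD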;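 also: Nile Red retained in pooled yeast measured as flow cytometry median fluorescence; 0% = buffer negative control and 100% = Enniatin B positive control; higher means more Nile Red kept so more efflux inhibition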
HDAC3 inhib = HDAC3 deacetylase inhibitors, primary screen, biochemical, fluorescence, cell-free homogeneous | inhibition, % at 8.3 µM | recombinant HDAC3, fluorogenic peptide/trypsin coupled | Histone deacetylase 3 (Homo sapiens), O15379 | hit rate 0.15% among 320,000; in the data active = inhibition above about 26%, passing the limit was not always enough; inconclusive = no clear call, values can overlap the other calls
Numbers without * were called inactive; i = inactive; ? = inconclusive; · = no result shown; + = active, no number.

SMILES	Rce1 inhib	Rtt109 Vps75	ALR H2O2 inh	GRK2 aptamer HTS	Efflux pump inh	HDAC3 inhib
Cc1c([C@H]2[C@@H](CC#N)C2(C)C)c2ccccc2n1C	i	0	97*	0	0	6
CCN1CCN(C(=O)Cn2cnc3sc(C)c(S(=O)(=O)N4CCN(c5ncccn5)CC4)c3c2=O)CC1	i	-3	3	0	0	-6
O=C(NCCNC(=O)c1cc(OCC(F)(F)F)ccc1OCC(F)(F)F)Nc1cccc(C(F)(F)F)c1	i	0	-9	1	0	36*
CCOC(=O)[C@H]1[C@H]2COc3cc(OC)ccc3[C@@H]2N2C(=O)c3cc(OC)c(OC)cc3NC(=O)[C@@]12C	·	20	·	·	·	2
O=[N+]([O-])c1ccc(O)c(/C=N/Nc2nc3ccccc3[nH]2)c1	i	21	89*	0	0	6
COc1cccc(C2C(C(=O)c3cccs3)=C(O)C(=O)N2CCN2CCOCC2)c1OC (stereo not drawn)	i	5	·	·	·	·
O=C(O)c1ccc(N/N=C/c2cc(Br)cs2)cc1	i	2	98*	2	0	6
C[C@H](NC(=O)c1ccco1)C(=O)Nc1ccc(S(=O)(=O)N2CCCC2)cc1	i	55*	-5	1	0	-3
CCC(=O)Nc1nc(C)c(-c2csc(Nc3ccc(C(=O)O)cc3)n2)s1	i	1	·	·	·	·
O=C(O)c1ccc(-n2c(/C=C/c3cccc([N+](=O)[O-])c3)nc3ccccc3c2=O)cc1	i	-3	90*	4	3	6
COCCN(C(=O)c1ccc(N(C)S(=O)(=O)c2ccc(C)cc2)cc1)c1c(N)n(CC(C)C)c(=O)[nH]c1=O	·	11	·	·	·	·
CCN(CC)c1ccc(NC(=O)CSc2nc3ccccc3c(=O)[nH]2)cc1	i	-5	?	2	0	3
O=C(O)c1cccc(-n2c(/C=C/c3ccc([N+](=O)[O-])cc3)nc3ccccc3c2=O)c1	i	10	17	0	0	1
Cc1oc(-c2ccccc2Cl)nc1CS(=O)CC(=O)NCCc1ccccc1 (stereo not drawn)	i	-2	99*	0	0	3
Cc1ccccc1NC(=O)NC1(C(=O)N2CCN(C)CC2)CCCCC1	i	-1	-2	0	0	0
COc1ccc([C@H]2[C@H](C(=O)C(C)(C)C)N3N=Cc4ccccc4C3C23C(=O)OC(C)(C)OC3=O)cc1 (stereo partly drawn)	i	-10	95*	3	0	-9
S=c1nc(-c2ccccc2)n(Cc2cccnc2)c2c1CCCC2	i	·	94*	1	0	3
O=C(COC(=O)c1ccc(-n2cnnn2)cc1)c1ccc(Br)cc1	·	-13	·	·	·	·
O=C1CCCc2c1sc1nc3n(c(=O)c21)CCCCC3	i	6	-3	1	0	7
COc1ccccc1NCCC(=O)OCC(=O)NC1CCCCCC1	i	0	99*	0	-10	-1
CN(CCOc1ccc(Br)cc1)CC(O)c1ccccc1 (stereo not drawn)	i	3	·	0	5.3*	2
Cn1cc([C@@H]2C[C@H]3CN(Cc4cccc(Cl)c4)C(=O)[C@]34CCCN24)c(-c2ccccc2)n1	i	-4	-3	0	0	0
Nc1ccc(N2CCN(C(=O)c3ccco3)CC2)cc1	i	-5	99*	0	0	7
CCCn1c2ccccc2c2nnc(SCCN3CCOCC3)nc21	i	0	96*	0	0	-8
COC(=O)NCC(c1ccc2c(c1)OCO2)N1CCN(c2ccc(OC)cc2)CC1 (stereo not drawn)	i	2	91*	1	0	5
SMILES	Rce1 inhib	Rtt109 Vps75	ALR H2O2 inh	GRK2 aptamer HTS	Efflux pump inh	HDAC3 inhib
CCOc1nc(Oc2cccc(C(=O)O)c2)nc(Oc2cccc(C(=O)O)c2)n1	i	10	97*	0	0	6
Cc1c(O)ccc2c(CN(C)Cc3ccccc3)cc(=O)oc12	i	-158	86*	2	0	-25
Cc1ccn2cc(-c3cccc(NC(=O)CCC(=O)O)c3)nc2c1	i	-15	98*	0	0	-23
COc1ccc2c(c1OC)C(=O)OC2CC(=O)c1ccc(O)c(O)c1 (stereo not drawn)	i	6	99*	0	0	4
CCOC(=O)C1=C(COC(=O)/C=C/c2ccc(O)c(OC)c2)NC(=O)NC1C (stereo not drawn)	·	-5	65	2	0	7
COc1ccc(/C=N/NC(=O)c2cccnc2)c(C(=O)O)c1OC	i	-9	-1	4	0	-3
N#CC1=C(N)Oc2cc(N)ccc2C1c1ccc(Cl)cc1 (stereo not drawn)	i	-4	57	0	0	1
O=c1cc(CN2CCOCC2)c2ccc(O)c(O)c2o1	i	-5	99*	2	0	-4
CCn1ncc(S(=O)(=O)NCc2ccccc2Cl)c1C	i	-4	-2	4	0	1
O=c1[nH]c(=S)[nH]cc1Oc1ccc(Cl)cc1Cl	i	2	·	·	·	·
Cc1c(NC(=O)Nc2ccc3c(c2)OCO3)cccc1[N+](=O)[O-]	i	28	-7	1	0	10
C[C@H](CO)N1C[C@H](C)[C@@H](CN(C)S(=O)(=O)c2ccc(F)cc2)Oc2c(NC(=O)Nc3ccc(C(F)(F)F)cc3)cccc2C1=O	·	-11	-1	1	0	19
COc1ccccc1N1CCN(C(=O)CCS(=O)(=O)c2ccc3c(c2)oc(=O)n3C)CC1	i	-1	88*	5	0	-4
CC1CCN(C(=O)COc2ccc(Nc3ccccc3)cc2)CC1	i	1	88*	1	0	-8
Oc1ccc2ccccc2c1CN1CCCC1	i	11	8	2	0	2
Cc1c(C(=O)NC2CCOC2)oc2c(F)cccc12 (stereo not drawn)	i	4	-5	0	0	-6
O=C(COC(=O)Cn1cc(C(F)(F)F)ccc1=O)NCc1ccccc1	·	-1	·	·	·	·
CCC(C)NC(=O)c1ccc(CSCc2ccc(Cl)cc2)o1 (stereo not drawn)	i	-2	84*	3	0	8
Cc1c2c(n3c(nc4ccccc43)c1C#N)N(CCCN(C)C)CC2	+	i	5	3	0	-111
Nc1nonc1-n1nnc(C(=O)N/N=C/C=C/c2ccccc2)c1CSC1=NCCS1	i	·	-2	0	0	3
O=C(Cc1cccs1)NNC(=S)NC(=O)c1ccccc1	i	6	98*	3	-1	3
COc1ccc(CCN(C)C(=O)c2ccc(S(=O)(=O)Nc3ccccc3C)cc2)cc1OC	+	·	-7	3	1	-8
O=C(CO/N=C/c1ccc(OC(F)F)cc1)N1CCc2ccccc21	i	-2	-31	100*	0	-1
